Measured values as given in PubChem BioAssay AID602282 (Johns Hopkins Ion Channel Center, 2012).
The whole screen tested about 1,100 compounds, of which about 1,000 (91%) were called active. So high a share suggests a set chosen from earlier hits. Not all results are given here. A number with no mark means an inactive call.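 How the source made its calls: active means inhibition above 3 SD of the buffer control wells (cut at about 41% in these data); inactive means the rest.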

experiment: reduced carbachol calcium response, RGS4-induced M3R cells, confirmation, RGS4 activator project, cell-based, HEK293 M3R/RGS4 inducible, calcium flux, duplicate (AID 602282); conditions: carbachol calcium flux Fluo4, at 10 µM, active compounds read high;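 further: signal is the integrated peak-minus-minimum Fluo4 fluorescence over baseline ratio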

Compound	inhibition
Cc1ccc(C)c(N2CCN(C(=O)CCCn3c(=O)c4cccn4c4cccnc43)CC2)c1	85.5% (active)
COc1ccc(C(=O)Nc2nc(-c3ccc(S(=O)(=O)N4CCOCC4)cc3)cs2)cc1	85.5% (active)
CCC1CCCCN1CCCNC(=O)c1cc2c(Cl)nc3ccccc3c2s1 (stereo not given)	93.5% (active)
COc1cccc(CNC(=O)CCC2CCCN(Cc3ccc(OC(F)F)cc3)C2)c1 (stereo not given)	74% (active)
CN(C)CCOc1ccc(Cl)cc1C(C)(C)C	81.5% (active)
COc1ccc(-c2cc(C(=O)N(C)Cc3ccccc3)c3ccccc3n2)cc1	88.5% (active)
Cc1nn(C)cc1N1C(=O)c2cccc3c(N)ccc(c23)C1=O	97.5% (active)
CCC1C=C(c2ccccc2)C=CN=C1N(CC)CC (stereo not given)	84% (active)
Cc1cc2oc3ccc(NCCC4CCCN4C)cc3c(=O)c2cc1C (stereo not given)	91% (active)
Cc1ccc(C)c(N2CCN(C(=O)CCCCCn3c(=S)[nH]c4ccc(N5CCOCC5)cc4c3=O)CC2)c1	92% (active)
COc1ccc(CN2CCCC(C(=O)c3ccc(Cl)cc3)C2)cc1Cn1cncn1 (stereo not given)	93% (active)
O=S(=O)(c1ccc(Br)cc1)n1ccc2ccccc21	80.5% (active)
CC(C)C(c1nnnn1CCc1ccccc1)N1CCN(C(=O)c2ccco2)CC1 (stereo not given)	87.5% (active)
COc1cccc(/C=N/Nc2cc(C)nc(-c3ccccc3O)n2)c1O	93.5% (active)
COc1cc(/C=C(\C#N)c2nc3ccccc3[nH]2)ccc1O	80.5% (active)
CCCN(CCc1ccccc1)C1CCc2c(O)cccc2C1 (stereo not given)	78% (active)
Cc1oc2c(F)c(F)c(F)c(F)c2c1S(=O)(=O)Nc1cccc(C(F)(F)F)c1	92% (active)
Cc1ccc(SCC(=O)c2cc(C)c(OC(=S)N(C)C)c(C)c2)cc1	88.5% (active)
N=c1c2c3c(sc2nc2n1CCCCC2)CCCC3	87% (active)
CCc1ccccc1NC(=O)[C@@H]1CCC(=O)N1C1OC(=O)c2c1ccc(OC)c2OC (stereo not given in full)	0% [the number is a placeholder, only the call stands]
Cc1cccc(-c2nc(Nc3ccc(O)cc3)c3ccccc3n2)c1	80% (active)
CCc1c(C)sc(NC(=O)c2ccc(Br)o2)c1C(=O)OC	69.5% (active)
OC(CN=c1sc2ccccc2n1CC(O)COc1ccccc1)COc1ccccc1 (stereo not given)	91.5% (active)
Cc1ccccc1C(OCCN(C)C)C1CCCCC1 (stereo not given)	91% (active)
O=C(Cn1c(N2CCN(C/C=C/c3ccccc3)CC2)nc2ccccc21)c1ccccc1	91.5% (active)

Compound	inhibition
Cc1ccc(OS(=O)(=O)c2ccc(-c3csc(C)n3)s2)c(C)c1	82% (active)
Cc1cccc(-c2nc3ccc(C(=O)NCCN4CCN(C)CC4)cc3nc2-c2cccc(C)c2)c1	93.5% (active)
COc1ccc(C(=O)NC2CCCc3c2cnn3-c2cccc(C)c2C)c(OC)n1 (stereo not given)	91% (active)
CCOc1ccc(C(CC(=O)O)NC(=O)COc2ccccc2)cc1 (stereo not given)	0% [the number is a placeholder, only the call stands]
CN(C)S(=O)(=O)N1CCC(Oc2cccc(C(=O)NCCCC3CCCC3)c2)CC1	78.5% (active)
COc1ccccc1C(CNC(=O)c1cccc(NS(=O)(=O)c2ccc(Br)cc2)c1)N(C)C (stereo not given)	85% (active)
Oc1ccccc1N1CCN(c2ncnc3sc(-c4ccccc4)cc23)CC1	87.5% (active)
C#CC(CCN1CCCCC1)(OC)c1ccccc1 (stereo not given)	93% (active)
COc1ccc(/C=C(\C#N)c2c[nH]c3ccccc23)cc1	85% (active)
COC(=O)c1ccc(CN2CCC(CO)(Cc3ccc(OC)cc3)CC2)cc1	92% (active)
COc1ccc(CN(C)C(=O)c2cc(-c3ccc(C)cc3C)nc3ccccc23)c(OC)c1OC	90% (active)
CCOC(=O)C1=C(NC(=S)NC(=O)c2ccccc2)c2ccccc2CC1(C)C	92% (active)
CN1CCN(C(=O)N2c3ccccc3CCc3ccccc32)CC1	90.5% (active)
O=C(c1cccs1)C1C(c2ccc(Br)cc2)NC(=S)NC1(O)C(F)(F)F (stereo not given)	93.5% (active)
COc1cccc(-c2cc3nc4c(c(N5CCC6(CC5)OCCO6)n3n2)CCCC4)c1	56.5% (active)
Cc1ccc(N2C(=O)CC(Nc3cccc4ccccc34)C2=O)cc1 (stereo not given)	0% [the number is a placeholder, only the call stands]
O=C(CN1CCCCCC1)Nc1ccc(S(=O)(=O)N2CCCCC2)cc1	65% (active)
CCCCCC(O)(CCN1CCCCC1)c1ccccc1 (stereo not given)	93% (active)
S=c1[nH]nc(-c2ccc(Cl)cc2)n1CC1CCCO1 (stereo not given)	59% (active)
Cc1ccc(OCCCCN2CCCCC2)c(Br)c1	0% [the number is a placeholder, only the call stands]
CCOC(=O)c1c(NC(=O)NC(C)(C)C)sc2c1CCN(C)C2	0% [the number is a placeholder, only the call stands]
Cc1ccnc(SCCn2c(N(C)Cc3ccccc3)nc3c2c(=O)n(C)c(=O)n3C)n1	62% (active)
Cc1nc(N2CCN(c3ccccn3)CC2)c2c(C)c(C(=O)Nc3ccc(F)cc3)sc2n1	91% (active)
CN(C)c1ccc(/C=C2\NC(=S)N(Cc3ccccc3)C2=O)cc1	79.5% (active)
OCCC1CN(Cc2ccc3nsnc3c2)CCN1C1CCCC1 (stereo not given)	82.5% (active)
